Test systems include MOLT-4 leukemia; RPMI-8226 leukemia; OVCAR-8 ovarian; OVCAR-5 ovarian; OVCAR-4 ovarian; SK-OV-3 ovarian; IGROV1 ovarian; HS 578T breast; NCI/ADR-RES ovarian; T-47D breast; BT-549 breast; MDA-MB-435 melanoma; SW-620 colon; MCF7 breast; HCT-116 colon; HCC-2998 colon; KM12 colon; OVCAR-3 ovarian.
Assay in all cases: NCI-60 one-dose screen, 48 h (100 = growth as untreated, 0 = no growth, -100 = all killed)
What all share (conditions): 10 µM unless noted

The structures appear in SMILES notation. Compounds without any hit were thinned out: in the full panel of roughly 83,000, 20% have a hit.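 Each cell line was grown in a 96-well plate and treated with one concentration of compound for 48 hours. Values below 10 were considered active.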 Values without a mark were called inactive. Activity calls are given as the source filed them.

Take `O=C(Nc1ccc(Br)cc1)c1cc(Br)cc(Br)c1O`: the growth in the assay on MOLT-4 leukemia was 62.2%; in the assay with RPMI-8226 leukemia it was -10.1% (active); in the assay on OVCAR-8 ovarian, 11.1%; in the assay on OVCAR-5 ovarian, 9.56% (active); with OVCAR-4 ovarian, 19.7%; in the assay with SK-OV-3 ovarian it was -11.7% (active). The growth was 19.4% with IGROV1 ovarian; 43.4% in the assay with HS 578T breast; -6.08% (active) with NCI/ADR-RES ovarian; -2.63% (active) with T-47D breast; -28% (active) in the assay on BT-549 breast; 1.23% (active) in the assay with MDA-MB-435 melanoma. Moreover, the growth with SW-620 colon was -15.7% (active); with MCF7 breast it was 8.07% (active); with HCT-116 colon, -13.9% (active); with HCC-2998 colon, 52.1%; in the assay with KM12 colon it was -44.2% (active).
Regarding `Cc1c(NS(=O)(=O)c2ccccc2)ccc([N+](=O)[O-])c1Cl`, the growth is 73.6% in the assay with MOLT-4 leukemia; 42.4% in the assay on RPMI-8226 leukemia; 74.6% with OVCAR-8 ovarian; 89.1% in the assay with OVCAR-5 ovarian; 47.3% with OVCAR-4 ovarian; 71.3% in the assay with SK-OV-3 ovarian. Moreover, the growth was 72.5% in the assay on IGROV1 ovarian; 64.4% in the assay on HS 578T breast; 86.3% with NCI/ADR-RES ovarian; 77.7% with BT-549 breast; 39.8% with MDA-MB-435 melanoma; 91.6% with SW-620 colon. Moreover, the growth was 92.8% with MCF7 breast, 73.3% in the assay on HCT-116 colon and 70.1% in the assay with KM12 colon.
Turning to `COc1ccc(/C=C\c2cc(OC)c(OC)c(OC)c2)cc1NC(=O)/C=C/c1cc(OC)c(OC)c(OC)c1`, the growth with MOLT-4 leukemia is 47.7%; in the assay with RPMI-8226 leukemia, 63.8%; with OVCAR-8 ovarian, 68.8%; in the assay on OVCAR-5 ovarian, 77.6%; in the assay with OVCAR-4 ovarian, 66.1%; in the assay with SK-OV-3 ovarian, 3.82% (active). Moreover, the growth was 62.4% in the assay on IGROV1 ovarian; 47.7% in the assay with OVCAR-3 ovarian; 51.8% with HS 578T breast; 8.42% (active) with NCI/ADR-RES ovarian; 30% with T-47D breast; 44% with BT-549 breast. The growth was -53.2% (active) in the assay on MDA-MB-435 melanoma; 47.6% in the assay on SW-620 colon; 25.2% with MCF7 breast; 91.2% with HCC-2998 colon; 28.6% in the assay on KM12 colon.
Turning to `CC[C@]12C=CCN3CC[C@@]4(c5ccc(OC)cc5N(C)[C@H]4[C@@](O)(C(=O)OC)[C@@H]1OC(=O)CCCC[P+](c1ccccc1)(c1ccccc1)c1ccccc1)[C@@H]32`, the growth in the assay on MOLT-4 leukemia is 5.66% (active); with RPMI-8226 leukemia, 15.4%; in the assay with OVCAR-8 ovarian it was 18.6%; in the assay with OVCAR-5 ovarian it was 23.8%; in the assay with OVCAR-4 ovarian, 5.22% (active); with SK-OV-3 ovarian, -2.96% (active). In addition, the growth was -36.4% (active) in the assay on IGROV1 ovarian; -0.293% (active) in the assay on OVCAR-3 ovarian; 9.79% (active) in the assay on HS 578T breast; 91.6% in the assay with NCI/ADR-RES ovarian; 4.99% (active) in the assay with T-47D breast; -1.04% (active) in the assay with BT-549 breast. Also, the growth was 29.4% in the assay with SW-620 colon; 4.69% (active) with MCF7 breast; 8.03% (active) with HCT-116 colon; 15.9% in the assay with HCC-2998 colon; 3.15% (active) in the assay with KM12 colon.
For the compound `C[C@@]12CC[C@@H](O)C[C@@H]1CC[C@H]1[C@H]2CC[C@@]2(C)[C@H](c3ccc(=O)oc3)CC[C@@]12O`, the growth is -26.7% (active) with MOLT-4 leukemia; -14.8% (active) in the assay with RPMI-8226 leukemia; -63.3% (active) in the assay with OVCAR-8 ovarian; -86.2% (active) in the assay with OVCAR-5 ovarian; -76.3% (active) in the assay on OVCAR-4 ovarian; -11.9% (active) with SK-OV-3 ovarian. In addition, the growth in the assay with IGROV1 ovarian was -28.7% (active); in the assay on OVCAR-3 ovarian, -84.8% (active); in the assay on HS 578T breast, -14% (active); in the assay with NCI/ADR-RES ovarian, -39.6% (active); with T-47D breast it was -18.1% (active); with BT-549 breast, -84.2% (active). For the same compound, the growth is -81.9% (active) with MDA-MB-435 melanoma; -27% (active) in the assay with MCF7 breast; -76% (active) in the assay on HCT-116 colon; -50.7% (active) with HCC-2998 colon; -87.6% (active) in the assay on KM12 colon.
Regarding `N#C[S-].[Au+].c1ccc(CN2[CH-]N(Cc3ccccc3)C(c3ccccc3)=C2c2ccccc2)cc1`, the growth was 3.58% (active) with MOLT-4 leukemia; -16.4% (active) in the assay with RPMI-8226 leukemia; 12.1% with OVCAR-8 ovarian; 36.8% in the assay on OVCAR-5 ovarian; -0.746% (active) in the assay on SK-OV-3 ovarian; 30.3% in the assay on IGROV1 ovarian. Further, the growth in the assay on HS 578T breast was 36.3%; with NCI/ADR-RES ovarian, 59.8%; in the assay on T-47D breast, 7.11% (active); in the assay on BT-549 breast, 23.4%; in the assay on MDA-MB-435 melanoma, 13.3%; in the assay with SW-620 colon, 17.9%. Further, the growth in the assay with MCF7 breast was 4.87% (active); in the assay on HCT-116 colon it was 8.06% (active); in the assay on HCC-2998 colon, 30.9%; with KM12 colon it was 14.2%.
As for `C[C@@]1(CCCCCCCCCc2ccc(O)cc2)C[C@]2(C)OC(=O)C[C@@H]2OO1`, the growth in the assay on MOLT-4 leukemia is 78%; with RPMI-8226 leukemia it was 83%; in the assay with OVCAR-8 ovarian it was 94.5%; in the assay on OVCAR-5 ovarian, 94.7%; in the assay with OVCAR-4 ovarian it was 85.5%; with SK-OV-3 ovarian, 122%. The growth is -51.3% (active) in the assay with IGROV1 ovarian; 126% with OVCAR-3 ovarian; 92.9% in the assay with HS 578T breast; 53.4% in the assay with NCI/ADR-RES ovarian; 83.9% with T-47D breast; 102% in the assay with BT-549 breast. For the same compound, the growth in the assay with SW-620 colon is 103%; in the assay on MCF7 breast it was 117%; in the assay on HCT-116 colon, 77.5%; in the assay on HCC-2998 colon it was 105%; in the assay with KM12 colon, 127%.
For the compound `CC12CCC3C(CCC4Cc5[nH]c6ccccc6c5CC43C)C1CCC2O` (configuration not stated), the growth in the assay with MOLT-4 leukemia was 21.6%; with RPMI-8226 leukemia, -20% (active); with OVCAR-8 ovarian, 36.9%; in the assay on OVCAR-5 ovarian it was 122%; in the assay with SK-OV-3 ovarian, 29.5%; in the assay with IGROV1 ovarian it was 50.8%. Also, the growth in the assay on OVCAR-3 ovarian is -28.3% (active); with HS 578T breast, -8.19% (active); in the assay with NCI/ADR-RES ovarian, 38.4%; with T-47D breast it was 29.2%; in the assay with BT-549 breast, 60.4%; with MDA-MB-435 melanoma, -25.2% (active). Besides, the growth in the assay with SW-620 colon is 11.5%; with MCF7 breast, 5.13% (active); in the assay on KM12 colon, 23.3%.
Consider `O=C1CC2(CC3(Cl)C(Cl)=C(Cl)C2(Cl)C3(Cl)Cl)C(=O)O1` (configuration not stated), for which the growth was 96.5% in the assay on MOLT-4 leukemia; 105% in the assay on RPMI-8226 leukemia; 104% in the assay with OVCAR-8 ovarian; 94.4% with OVCAR-5 ovarian; 116% in the assay with OVCAR-4 ovarian; 112% in the assay with SK-OV-3 ovarian. Besides, the growth with IGROV1 ovarian was 105%; in the assay with OVCAR-3 ovarian, 114%; in the assay on NCI/ADR-RES ovarian it was 101%; in the assay on T-47D breast, 99.6%; in the assay with BT-549 breast, 107%; with MDA-MB-435 melanoma, 103%. Further, the growth is 113% in the assay with SW-620 colon, 99.4% in the assay on MCF7 breast, 102% in the assay on HCC-2998 colon and 106% with KM12 colon.
